In publication PMC7862700, “An all-to-all approach to the identification of sequence-specific readers for epigenetic DNA modifications on cytosine”:

Columns and labels:
Assay in all cases: DAPPL (digital affinity profiling via proximity ligation, sequencing); 10 mM Tris-HCl pH 7.5, 50 mM NaCl, 1 mM DTT, 4% glycerol, room temperature, 30 min; GST-TFs on glutathione beads, 16-mer random dsDNA library, 0.1% formaldehyde crosslink after washing; high values mean tight binding
Details in all cases: protein: recombinant; tags: N-terminal GST; dsDNA, one strand shown
ERF = target: T1, ERF (Homo sapiens, UniProt P50548 1-548)
T1 sequence: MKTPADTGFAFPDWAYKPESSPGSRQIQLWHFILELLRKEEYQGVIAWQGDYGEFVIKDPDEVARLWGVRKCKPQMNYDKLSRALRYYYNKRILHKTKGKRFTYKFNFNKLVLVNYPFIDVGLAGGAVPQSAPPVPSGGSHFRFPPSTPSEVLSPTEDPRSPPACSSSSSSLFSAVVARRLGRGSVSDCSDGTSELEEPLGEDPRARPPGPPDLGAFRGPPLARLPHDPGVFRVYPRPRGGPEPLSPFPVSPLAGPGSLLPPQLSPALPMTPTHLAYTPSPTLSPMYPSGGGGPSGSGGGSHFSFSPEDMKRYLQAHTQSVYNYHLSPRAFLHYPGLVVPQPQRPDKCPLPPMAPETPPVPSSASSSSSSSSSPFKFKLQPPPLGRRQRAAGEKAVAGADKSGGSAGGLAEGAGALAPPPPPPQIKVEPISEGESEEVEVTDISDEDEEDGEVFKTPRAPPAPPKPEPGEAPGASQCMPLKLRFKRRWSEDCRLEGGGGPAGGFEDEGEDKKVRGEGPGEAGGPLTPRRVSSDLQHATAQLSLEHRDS
Summary of the method: (§1)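 Human transcription factors fused to GST were expressed in yeast, captured on glutathione beads, given DNA barcodes and pooled with a GST-only negative control. Pools were incubated with 200 nmole of a 16-mer random double-stranded DNA library in Tris/NaCl/DTT/glycerol buffer at room temperature for 30 min. They were then washed, crosslinked with 0.1% formaldehyde, proximity-ligated (BsaI/T4 ligase, 1 h, 37 °C), PCR-amplified and sequenced on an Illumina NextSeq500. Binding signal is each 6-mer's read frequency for a factor divided by its frequency for the GST control.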

ETV3L = target: T2, ETV3L (Homo sapiens, UniProt Q6ZN32 1-361)
T2 sequence: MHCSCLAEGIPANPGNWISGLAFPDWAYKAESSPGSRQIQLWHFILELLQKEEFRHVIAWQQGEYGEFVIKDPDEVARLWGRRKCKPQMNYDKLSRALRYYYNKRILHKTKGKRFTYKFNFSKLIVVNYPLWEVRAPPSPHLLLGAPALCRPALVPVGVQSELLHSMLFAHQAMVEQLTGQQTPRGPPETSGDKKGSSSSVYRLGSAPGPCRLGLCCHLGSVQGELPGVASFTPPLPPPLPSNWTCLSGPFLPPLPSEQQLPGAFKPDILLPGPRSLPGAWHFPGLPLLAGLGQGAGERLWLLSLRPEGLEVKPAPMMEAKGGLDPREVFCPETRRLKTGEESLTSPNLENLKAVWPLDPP
Summary of the method: as §1

ETS2 = target: T3, ETS2 (Homo sapiens, UniProt P15036 1-469)
T3 sequence: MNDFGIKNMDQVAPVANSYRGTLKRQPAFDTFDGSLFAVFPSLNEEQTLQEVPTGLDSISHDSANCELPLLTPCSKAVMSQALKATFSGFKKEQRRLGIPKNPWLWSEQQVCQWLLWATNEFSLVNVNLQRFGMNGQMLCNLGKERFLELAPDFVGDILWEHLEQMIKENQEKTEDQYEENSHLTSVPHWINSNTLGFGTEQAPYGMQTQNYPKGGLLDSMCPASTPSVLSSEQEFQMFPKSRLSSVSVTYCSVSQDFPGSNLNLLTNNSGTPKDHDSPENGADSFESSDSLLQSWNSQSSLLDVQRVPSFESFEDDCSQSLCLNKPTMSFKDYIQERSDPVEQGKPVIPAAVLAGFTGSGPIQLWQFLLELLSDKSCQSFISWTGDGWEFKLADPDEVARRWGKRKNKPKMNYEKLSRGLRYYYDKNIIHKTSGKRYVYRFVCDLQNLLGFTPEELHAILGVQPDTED
Summary of the method: as §1

SPDEF = target: T4, SPDEF (Homo sapiens, UniProt O95238 1-335)
T4 sequence: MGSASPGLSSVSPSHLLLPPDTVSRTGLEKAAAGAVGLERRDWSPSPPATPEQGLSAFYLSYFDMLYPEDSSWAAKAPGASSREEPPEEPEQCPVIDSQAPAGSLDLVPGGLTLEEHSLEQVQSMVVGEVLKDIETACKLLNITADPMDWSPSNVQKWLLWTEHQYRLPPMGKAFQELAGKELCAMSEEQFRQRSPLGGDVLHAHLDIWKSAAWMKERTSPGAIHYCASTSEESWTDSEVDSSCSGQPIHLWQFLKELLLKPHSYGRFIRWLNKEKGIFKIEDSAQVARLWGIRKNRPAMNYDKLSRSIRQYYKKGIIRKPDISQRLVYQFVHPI
Summary of the method: as §1

ETV7 = target: T5, ETV7 (Homo sapiens, UniProt Q9Y603 1-341)
T5 sequence: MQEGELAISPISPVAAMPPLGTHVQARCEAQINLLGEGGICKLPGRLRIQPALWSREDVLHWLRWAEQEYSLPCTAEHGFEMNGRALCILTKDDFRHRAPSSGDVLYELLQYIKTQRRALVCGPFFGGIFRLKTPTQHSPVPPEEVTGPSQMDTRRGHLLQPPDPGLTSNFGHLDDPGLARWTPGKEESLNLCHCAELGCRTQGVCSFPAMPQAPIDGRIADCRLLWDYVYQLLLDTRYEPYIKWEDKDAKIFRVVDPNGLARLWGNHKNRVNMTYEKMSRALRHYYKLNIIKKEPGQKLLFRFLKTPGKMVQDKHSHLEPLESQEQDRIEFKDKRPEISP
Summary of the method: as §1

ELF5 = target: T6, ELF5 (Homo sapiens, UniProt Q9UKW6-2 1-255)
T6 sequence: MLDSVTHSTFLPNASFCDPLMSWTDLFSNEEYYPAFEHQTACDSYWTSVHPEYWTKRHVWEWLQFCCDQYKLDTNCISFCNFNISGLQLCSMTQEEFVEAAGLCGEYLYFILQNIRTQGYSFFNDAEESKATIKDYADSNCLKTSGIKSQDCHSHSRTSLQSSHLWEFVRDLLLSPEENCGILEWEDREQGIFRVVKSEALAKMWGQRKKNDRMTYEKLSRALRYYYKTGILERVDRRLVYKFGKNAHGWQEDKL
Summary of the method: as §1

ETV3 = target: T7, ETV3 (Homo sapiens, UniProt P41162-2 1-143)
T7 sequence: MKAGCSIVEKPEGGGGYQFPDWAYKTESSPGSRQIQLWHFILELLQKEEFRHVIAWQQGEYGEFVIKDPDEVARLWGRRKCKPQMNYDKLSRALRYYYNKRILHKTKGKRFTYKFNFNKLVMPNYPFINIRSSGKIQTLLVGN
Summary of the method: as §1

ETV6 = ETV6 (Homo sapiens, UniProt P41212 1-452)
Chain of ETV6 (P41212 whole entry): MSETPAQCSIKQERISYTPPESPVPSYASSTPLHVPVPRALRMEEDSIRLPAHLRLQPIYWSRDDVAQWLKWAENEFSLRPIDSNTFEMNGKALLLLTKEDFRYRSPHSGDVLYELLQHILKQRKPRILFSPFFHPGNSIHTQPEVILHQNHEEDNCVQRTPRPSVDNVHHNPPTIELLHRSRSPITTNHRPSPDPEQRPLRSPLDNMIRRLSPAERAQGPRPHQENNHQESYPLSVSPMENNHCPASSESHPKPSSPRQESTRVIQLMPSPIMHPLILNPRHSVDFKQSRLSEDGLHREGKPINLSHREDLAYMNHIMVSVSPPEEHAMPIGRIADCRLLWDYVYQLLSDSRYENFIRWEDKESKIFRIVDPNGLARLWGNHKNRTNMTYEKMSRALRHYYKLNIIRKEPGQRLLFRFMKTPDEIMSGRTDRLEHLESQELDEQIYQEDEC
Summary of the method: as §1

Row | Sequence | binding signal (ERF) | binding signal (ETV3L) | binding signal (ETS2) | binding signal (SPDEF) | binding signal (ETV7) | binding signal (ELF5) | binding signal (ETV3) | binding signal (ETV6)
1 | GCTTTG | 1.09 fold enrichment (6-mer frequency, TF over GST control) | 1.19 fold enrichment (6-mer frequency, TF over GST control) | 1.16 fold enrichment (6-mer frequency, TF over GST control) | 1.12 fold enrichment (6-mer frequency, TF over GST control) | 1.44 fold enrichment (6-mer frequency, TF over GST control) | 1.13 fold enrichment (6-mer frequency, TF over GST control) | 1.15 fold enrichment (6-mer frequency, TF over GST control) | 1.24 fold enrichment (6-mer frequency, TF over GST control)
2 | ATTTTG | 1.24 fold enrichment (6-mer frequency, TF over GST control) | 1.29 fold enrichment (6-mer frequency, TF over GST control) | 1.2 fold enrichment (6-mer frequency, TF over GST control) | 1.09 fold enrichment (6-mer frequency, TF over GST control) | 1.14 fold enrichment (6-mer frequency, TF over GST control) | 1.2 fold enrichment (6-mer frequency, TF over GST control) | 1.1 fold enrichment (6-mer frequency, TF over GST control) | 1.24 fold enrichment (6-mer frequency, TF over GST control)
3 | AACTAG | 1.16 fold enrichment (6-mer frequency, TF over GST control) | 1.09 fold enrichment (6-mer frequency, TF over GST control) | 1.11 fold enrichment (6-mer frequency, TF over GST control) | 1.08 fold enrichment (6-mer frequency, TF over GST control) | 1.1 fold enrichment (6-mer frequency, TF over GST control) | 1.13 fold enrichment (6-mer frequency, TF over GST control) | 1.14 fold enrichment (6-mer frequency, TF over GST control) | 1.15 fold enrichment (6-mer frequency, TF over GST control)
4 | ATTCAC | 1.21 fold enrichment (6-mer frequency, TF over GST control) | 1.21 fold enrichment (6-mer frequency, TF over GST control) | 1.29 fold enrichment (6-mer frequency, TF over GST control) | 1.21 fold enrichment (6-mer frequency, TF over GST control) | 1.24 fold enrichment (6-mer frequency, TF over GST control) | 1.19 fold enrichment (6-mer frequency, TF over GST control) | 1.23 fold enrichment (6-mer frequency, TF over GST control) | 1.17 fold enrichment (6-mer frequency, TF over GST control)
5 | TCTTAC | 1.29 fold enrichment (6-mer frequency, TF over GST control) | 1.3 fold enrichment (6-mer frequency, TF over GST control) | 1.21 fold enrichment (6-mer frequency, TF over GST control) | 1.36 fold enrichment (6-mer frequency, TF over GST control) | 1.31 fold enrichment (6-mer frequency, TF over GST control) | 1.24 fold enrichment (6-mer frequency, TF over GST control) | 1.27 fold enrichment (6-mer frequency, TF over GST control) | 1.33 fold enrichment (6-mer frequency, TF over GST control)
6 | TTTCAT | 1.25 fold enrichment (6-mer frequency, TF over GST control) | 1.15 fold enrichment (6-mer frequency, TF over GST control) | 1.17 fold enrichment (6-mer frequency, TF over GST control) | 1.2 fold enrichment (6-mer frequency, TF over GST control) | 1.2 fold enrichment (6-mer frequency, TF over GST control) | 1.23 fold enrichment (6-mer frequency, TF over GST control) | 1.22 fold enrichment (6-mer frequency, TF over GST control) | 1.13 fold enrichment (6-mer frequency, TF over GST control)
7 | AGCTTT | 1.15 fold enrichment (6-mer frequency, TF over GST control) | 1.2 fold enrichment (6-mer frequency, TF over GST control) | 1.19 fold enrichment (6-mer frequency, TF over GST control) | 1.12 fold enrichment (6-mer frequency, TF over GST control) | 1.25 fold enrichment (6-mer frequency, TF over GST control) | 1.04 fold enrichment (6-mer frequency, TF over GST control) | 1.07 fold enrichment (6-mer frequency, TF over GST control) | 1.19 fold enrichment (6-mer frequency, TF over GST control)
